Assay outcomes from PubChem BioAssay.
SKKanGAS inh – S. pyogenes SKKanGAS growth inhibitors in kanamycin, primary screen, streptokinase expression inhibitor project, SKKanGAS strain, BacTiter-Glo luminescence; inhibition, % at 7.5 µM; hit rate 1.3% among 300,000; AID 1662, 2009; 6 h;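 active = mean replicate score, as percent of positive control median, at least 50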;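 also: strain carries kanamycin resistance gene driven by streptokinase promoter and grows in 40 µg/ml kanamycin; loss of luminescence reflects streptokinase promoter inhibition or plain growth inhibition; 0% = median of DMSO wells and 100% = positive control at its reference dose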
tim10-1 inh – growth inhibitors of tim10-1 mutant yeast, primary screen, luminescence, uHTS; hit rate 2.2% among 330,000; S. cerevisiae tim10-1 ts strain growth, BacTiter-Glo, 24 h; AID 463190, 2010; inhibition, % at 20 µM;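 active = inhibition of at least 40%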;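 also: mutant grown at 25 °C; 0% = DMSO wells with yeast and 100% = wells holding no yeast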
TIM10 inh – growth inhibitors of isogenic TIM10 control yeast, primary screen, counter-screen for tim10-1 yeast inhibitor project, luminescence, uHTS | hit rate 1.4% among 330,000 | inhibition, % at 10 µM | S. cerevisiae TIM10 strain growth, BacTiter-Glo luminescence, 24 h;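 active = inhibition of 40% or more at the single tested concentration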;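 also: wild-type TIM10 isogenic control strain grown at permissive 25 °C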
PfHsp90 yeast 2 – growth inhibition of PfHsp90-expressing yeast, primary screen, antimalarial PfHsp90 inhibitor project, S. cerevisiae, BacTiter-Glo luminescence, single point, set 2; BacTiter-Glo ATP, 48 h; yeast lacking PDR1 and PDR3 efflux regulators; inhibition, % at 9.4 µM; hit rate 0.32% among 310,000;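 active = every replicate shows inhibition above about 80%, whatever the replicate mean, limit read from the data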;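 also: 0% = DMSO neutral controls and 100% = 20 µM radicicol positive controls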
tim23-1 inh – growth inhibitors of tim23-1 mutant yeast, primary screen, luminescence, uHTS; S. cerevisiae tim23-1 growth, BacTiter-Glo luminescence, 24 h; inhibition, % at 20 µM; hit rate 1.3% among 330,000; AID 463212, 2010;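 active = growth inhibition of the mutant yeast at or above 50%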;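 also: temperature-sensitive mutant grown at 25 °C; plate controls were DMSO-treated mutant yeast for no effect and medium wells lacking yeast for full effect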
NLRP3 yeast inh – NALP3 inflammasome inhibitors in reconstituted yeast, primary screen, luminescence, uHTS | hit rate 0.39% among 330,000 | Yeast reconstituted NLRP3/ASC/caspase-1, beta-gal luminescence, 24 h | inhibition, % at 10 µM;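 active = inhibition of 50% or more; inactive = inhibition below 50%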;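 also: plate controls were induced DMSO wells for no effect and uninduced yeast grown without galactose for full effect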
tim10 confirm – growth inhibitors of wild-type TIM10 yeast, confirmation, counter-screen for tim10-1 synthetic lethality project, single concentration, luminescence, S. cerevisiae | shares compounds with TIM10 inh | S. cerevisiae tim10 strain growth, BacTiter-Glo luminescence, 24 h | inhibition, % at 10 µM | hit rate 63% among 4,600 | AID 463215, 2010;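 active = inhibition of yeast growth at or above a set limit in either of two replicates at 10 µM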;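 also: this counterscreen used the strain with wild-type TIM10; 0% = yeast with DMSO and 100% = medium wells lacking yeast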
The depositor's hits bear a star. The list is not random: actives were taken first. Their share in the collection is about 4.6%.

Screening CCN(CC(=O)Nc1c(F)cccc1F)C(=O)C1CCN(S(=O)(=O)c2ccc(C)c(C)c2)CC1 returned SKKanGAS inh -14, tim10-1 inh 7, TIM10 inh -1, tim23-1 inh 16 and NLRP3 yeast inh 17.
For C=CCN(Cc1nc(-c2ccccc2)no1)C(=O)c1ccc2c(c1)OCO2 the results were SKKanGAS inh 0, tim10-1 inh -3, TIM10 inh 3, PfHsp90 yeast 2 41, tim23-1 inh 9 and NLRP3 yeast inh 29.
For O=C(COc1ccccc1[N+](=O)[O-])NCCC1=CCCCC1 the results were SKKanGAS inh -3, tim10-1 inh -13, TIM10 inh -1, PfHsp90 yeast 2 -10, tim23-1 inh 31 and NLRP3 yeast inh 39.
For CCOC(=O)Oc1ccc2c(=O)c(Oc3cc(C)cc(C)c3)coc2c1 the results were SKKanGAS inh 0, tim10-1 inh 39, TIM10 inh 44*, PfHsp90 yeast 2 20, tim23-1 inh 44, NLRP3 yeast inh -10 and tim10 confirm 29.
For CC(=O)c1ccc(OC(=O)N(c2ccccc2)c2ccccc2)cc1 the results were SKKanGAS inh 0, tim10-1 inh 25, TIM10 inh 63*, PfHsp90 yeast 2 4, tim23-1 inh 39, NLRP3 yeast inh 15 and tim10 confirm 9.
`COc1cccc(/C=N/NC(=O)CSc2ccccc2C)c1O` gave SKKanGAS inh inconclusive, tim10-1 inh 8, TIM10 inh 43*, PfHsp90 yeast 2 7, tim23-1 inh 39, NLRP3 yeast inh -4 and tim10 confirm 53*.
For COc1ccc2oc(=O)c(-c3csc(Nc4ccc(O)cc4)n3)cc2c1 the results were SKKanGAS inh 104*, tim10-1 inh 37, TIM10 inh 41*, PfHsp90 yeast 2 3, tim23-1 inh 19, NLRP3 yeast inh 30 and tim10 confirm -29.
Screening COCCn1c(C)cc(C(=O)COC(=O)c2c(C)nn(Cc3ccccc3)c2C)c1C returned SKKanGAS inh 0, tim10-1 inh 31, TIM10 inh 41*, PfHsp90 yeast 2 18, tim23-1 inh 36, NLRP3 yeast inh -3 and tim10 confirm 3.
`CCn1c(=O)n(CC)c2cc(N3CCCC3)c(NC(=O)c3ccccc3)cc21` gave SKKanGAS inh -2, tim10-1 inh 25, TIM10 inh 11, PfHsp90 yeast 2 4, tim23-1 inh 22 and NLRP3 yeast inh 8.
`Oc1ccc(-c2c(-c3ccsc3)sc3ccccc23)cc1` gave SKKanGAS inh 108*, tim10-1 inh 30, TIM10 inh 48*, PfHsp90 yeast 2 107*, tim23-1 inh 41, NLRP3 yeast inh 8 and tim10 confirm 61*.
Screening O=C(CSc1nnc(NC(=O)C2CC2)s1)Nc1ccccc1C(F)(F)F returned SKKanGAS inh 0, tim10-1 inh -15, TIM10 inh 13, PfHsp90 yeast 2 -5, tim23-1 inh 5 and NLRP3 yeast inh 11.
`COc1cc(C(C)=O)ccc1OCC(O)CN1CCN(c2c(C)cccc2C)CC1` (stereo not given) gave SKKanGAS inh -1, tim10-1 inh -7, TIM10 inh 97*, PfHsp90 yeast 2 26, tim23-1 inh -2, NLRP3 yeast inh 19 and tim10 confirm 10.
For c1ccc(Cn2c(SCc3nc4ccccc4s3)nnc2-c2ccco2)cc1 the results were SKKanGAS inh 4, tim10-1 inh 17, TIM10 inh -6, PfHsp90 yeast 2 -14, tim23-1 inh 36 and NLRP3 yeast inh 26.
Screening CCc1ccccc1NC(=S)NCCSc1ccc(Cl)cc1 returned SKKanGAS inh 50*, tim10-1 inh 35, TIM10 inh 55*, PfHsp90 yeast 2 11, tim23-1 inh 18, NLRP3 yeast inh 25 and tim10 confirm 40*.
`Cc1cccc(/C=C2\CCC(=C3SCCCS3)C2=O)c1` gave SKKanGAS inh 14, tim10-1 inh 34, TIM10 inh 44*, PfHsp90 yeast 2 20, tim23-1 inh 49, NLRP3 yeast inh 36 and tim10 confirm 66*.
For COc1ccc(NC(=S)NCCc2ccccc2)c(C)c1 the results were SKKanGAS inh 0, tim10-1 inh 19, TIM10 inh -14, PfHsp90 yeast 2 -4, tim23-1 inh 12 and NLRP3 yeast inh 15.
Screening CC1CCC2(CC1)NC(=O)N(CC(=O)NCCc1ccc(F)cc1)C2=O (stereo not given) returned tim10-1 inh -12, TIM10 inh 68*, PfHsp90 yeast 2 -14, tim23-1 inh -2, NLRP3 yeast inh 13 and tim10 confirm -9.
Screening O=C(Nc1ccccc1C(=O)O)c1ccc(CN2C(=O)c3ccccc3C2=O)cc1 returned SKKanGAS inh 21, tim10-1 inh 7, TIM10 inh 17, PfHsp90 yeast 2 -14, tim23-1 inh 11 and NLRP3 yeast inh 17.
C/C(=N\N=C(/N)SC1CC(=O)N(c2ccccc2)C1=O)c1cccs1 (stereo not given) was read as SKKanGAS inh 2, tim10-1 inh 7, TIM10 inh 1, PfHsp90 yeast 2 -10, tim23-1 inh 0 and NLRP3 yeast inh 17.
For Cn1c(/C(C#N)=C/c2cccc(O)c2)nc2ccccc21 the results were SKKanGAS inh -4, tim10-1 inh 39, TIM10 inh 43*, PfHsp90 yeast 2 8, tim23-1 inh 42, NLRP3 yeast inh 11 and tim10 confirm 36*.
`Fc1ccc(C2=Nc3cccc4cccc(c34)N2)cc1` gave SKKanGAS inh -8, tim10-1 inh 34, TIM10 inh 44*, PfHsp90 yeast 2 11, tim23-1 inh 29, NLRP3 yeast inh 23 and tim10 confirm 13.
For C/C(=N/NC(=O)c1ccc(C)s1)c1cccc(NC(=O)c2ccoc2C)c1 the results were SKKanGAS inh 3, tim10-1 inh 10, TIM10 inh 2, PfHsp90 yeast 2 -28, tim23-1 inh 23 and NLRP3 yeast inh 29.
Screening c1ccc(OCCN2CCN(C(c3ccccc3)c3ccccc3)CC2)cc1 returned SKKanGAS inh -1, tim10-1 inh 25, TIM10 inh 42*, PfHsp90 yeast 2 3, tim23-1 inh 41, NLRP3 yeast inh -3 and tim10 confirm 47*.
For O=C1/C(=C\c2cccnc2)CCc2ccccc21 the results were SKKanGAS inh 0, tim10-1 inh 40, TIM10 inh 44*, PfHsp90 yeast 2 17, tim23-1 inh 40, NLRP3 yeast inh 11 and tim10 confirm 40*.
